Test [1] is described as follows: NCI Yeast Anticancer Drug Screen. Data for the rad50 strain (AID 155).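 Also: 0% = growth of vehicle-only cultures of the same strain.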 As to conditions: S. cerevisiae rad50 strain growth inhibition; at 50.0 µM; hits give high values. The gist of the method:
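Readout: growth inhibition relative to vehicle-treated cultures. Compound exposure was carried out in a genetically defined yeast strain deficient in DNA damage repair.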

The nature of test [2]: NCI Yeast Anticancer Drug Screen. Data for the mec2-1 strain (AID 157). As to conditions: S. cerevisiae mec2-1 strain, at 50.0 µM, hits give high values. The gist of the method: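 Growth inhibition is read against vehicle-treated controls after compound exposure of the mec2-1 yeast strain, which is defective in DNA damage repair or cell cycle control.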
The nature of test [3]: NCI Yeast Anticancer Drug Screen. Data for the sgs1 mgt1 strain (AID 161).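 Also: 0% = growth of cultures given vehicle only.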 As to conditions: S. cerevisiae sgs1 mgt1 strain, at 50.0 µM, hits give high values. In short, it runs like this: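 Percent growth inhibition was derived by comparing compound-exposed mutant yeast with vehicle-exposed cultures. The strain carries alterations in DNA damage repair.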
A short description of test [4]: NCI Yeast Anticancer Drug Screen. Data for the cln2 rad14 strain (AID 165).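 Also: 0% = growth equal to vehicle treated cultures.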 As to conditions: S. cerevisiae cln2 rad14 strain, at 50.0 µM, hits give high values. The gist of the method:
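Growth inhibition, relative to vehicle-treated controls, is the read-out. The test organism is a yeast strain with defined genetic alterations, cln2 rad14.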

Test [5] in a line: NCI Yeast Anticancer Drug Screen. Data for the bub3 strain (AID 167). The settings on record: S. cerevisiae bub3 mutant strain, at 50.0 µM, hits give high values. The gist of the method:
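Readout: yeast growth inhibition, expressed relative to vehicle-only wells. The test organism is a mutant strain from a panel with lesions in DNA repair or checkpoint genes.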

Test [6] can be described thus: NCI Yeast Anticancer Drug Screen. Data for the mlh1 rad18 strain (AID 175). As to conditions: S. cerevisiae mlh1 rad18 strain growth inhibition; at 50.0 µM; hits give high values. In short, it runs like this: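 Cells of a genetically altered yeast strain, deficient in DNA damage repair, were treated with compound. Their growth was then compared with that of vehicle-treated cultures to give inhibition.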

This is part of a sample that, as a whole, favours compounds with a hit. Of some 79,000 tested, about 15% had one in any assay. A number with no mark means an inactive call. The source made the active and inactive calls. Rule as the data show it: active = growth inhibition above about 70%; inactive = the rest.

`CC1CCCCCN1CCC(=O)c1ccccc1` (stereo unspecified): the growth inhibition is 17.9% in test [1]; 25.1% in test [2]; 17.9% in test [3]; 19.2% in test [4]; 32.6% in test [5]; 8.65% in test [6].

In the case of `O=c1[nH]c(Nc2nc3ccccc3[nH]2)nc(O)c1-c1ccccc1`, the growth inhibition was -2.85% in test [1]; -14% in test [2]; -23.2% in test [3]; -6.7% in test [4]; -6.05% in test [5]; -28.6% in test [6].

As for `COC(=O)[C@@]12CN(C)[C@@H](C(C)(C)C)N1C(=O)OC2c1ccccc1` (stereo partly specified), the growth inhibition in test [1] is 24.4%; in test [2], -25.4%; in test [3], -23.1%; in test [4], -1.8%; in test [5], 36.6%; in test [6] it was -8.35%.

For the molecule `CCCCc1ccc2nc3cc4ccccc4cc3nc2c1`, the growth inhibition in test [1] is 12.8%; in test [2], 51.1%; in test [3], 32.6%; in test [4], -16%; in test [5], 20.6%; in test [6] it was 7.6%.

As to `C#CC(C)(O)c1ccccc1` (stereo unspecified), the growth inhibition in test [1] is -1.15%; in test [2], -22.1%; in test [3] it was -7.75%; in test [4] it was -21.6%; in test [5] it was -1.95%; in test [6] it was -11.6%.

Take `O=C1NC2(O)C(=O)c3ccccc3C2(O)N1` (stereo unspecified): the growth inhibition is -8.65% in test [1]; -10.2% in test [2]; -27.9% in test [3]; 5.8% in test [4]; -17.3% in test [5]; 0.55% in test [6].

On to `CC1(C(Cl)(Cl)Cl)C=C/C(=N\O)C(Cl)=C1` (stereo unspecified), for which the growth inhibition in test [1] is -2.3%; in test [2], -10.7%; in test [3] it was -1.9%; in test [4] it was 4.95%; in test [5] it was -8.9%; in test [6] it was -7.75%.

In the case of `CCOC(=O)Cn1c(=O)c2ccccc2c2cc([N+](=O)[O-])ccc21`, the growth inhibition in test [1] is -6.45%; in test [2], 11.3%; in test [3], 13.2%; in test [4], 5.95%; in test [5], -3.65%; in test [6] it was -11.7%.

On to `Cc1c2cnccc2c(C)c2c1c1ccccc1n2CCCCCCCl`, for which the growth inhibition is 94.5% (active) in test [1]; 69% in test [2]; 49.8% in test [3]; 66% in test [4]; 95.7% (active) in test [5]; 98.5% (active) in test [6].

Turning to `CC(C)N1C(=O)c2cccc3c(Br)ccc(c23)C1=O`, the growth inhibition in test [1] was 97.8% (active); in test [2], 99.3% (active); in test [3], 97.2% (active); in test [4], 98.4% (active); in test [5], 99.2% (active); in test [6], 98.5% (active).

For `CCO/N=C(/N)c1ncn(Cc2ccccc2)c1NCC(OCC)OCC`, the growth inhibition is -26.4% in test [1]; 1.15% in test [2]; -4.2% in test [3]; 22.2% in test [4]; -1% in test [5]; -16.9% in test [6].

Turning to `CCc1nc(=S)c2cnn(-c3ccccc3)c2[nH]1`, the growth inhibition is 16.4% in test [1]; 1.1% in test [2]; 11.2% in test [3]; -33.5% in test [4]; 8.05% in test [5]; 23.6% in test [6].

As for `CCOC#CCCOCc1ccccc1`, the growth inhibition in test [1] was -28.9%; in test [2] it was -46.2%; in test [3] it was -5.25%; in test [4], -1.65%; in test [5] it was -11%; in test [6], -16.6%.

In the case of `CC(C)(O)c1cccc(I)c1`, the growth inhibition in test [1] was 7.7%; in test [2] it was -58.9%; in test [3], -21.1%; in test [4], -144%; in test [5], -39.8%; in test [6], 1.55%.

`CCOc1cc2c(cc1C(C)c1ccc(OCc3ccccc3)c(OC)c1)OCO2` (stereo unspecified): the growth inhibition in test [1] was 18.8%; in test [2], -6.7%; in test [3], -5.35%; in test [4], 11.7%; in test [5], -2.05%; in test [6], 1.75%.

For `CC(C)CNCCCC(C)Nc1ccnc2cc(Cl)ccc12` (stereo unspecified), the growth inhibition in test [1] was 11.3%; in test [2], -1.45%; in test [3], -2.25%; in test [4], -2.95%; in test [5], -15%; in test [6], -9.65%.

For `CC(=O)NC(N)=O`, the growth inhibition in test [1] is 3.9%; in test [2], 2.2%; in test [3] it was 28.4%; in test [4], -30.9%; in test [5], -1.9%; in test [6] it was 1.6%.

For the molecule `O=C(CCC(=O)Nc1cc(Cl)ccc1Cl)CC(=O)c1ccc(Cl)cc1`, the growth inhibition in test [1] was 14.1%; in test [2] it was 24.9%; in test [3] it was 10.4%; in test [4], 11%; in test [5], -1.65%; in test [6], -6.75%.

Turning to `COc1cc(C=C2N=C(c3ccccc3)N(n3c(-c4ccccc4)nc4ccccc4c3=O)C2=O)cc(OC)c1OC`, the growth inhibition is -7.4% in test [1]; -6.6% in test [2]; 9.45% in test [3]; 7.85% in test [4]; 0.65% in test [5]; 21.6% in test [6].

Regarding `CC(/C=C1\N=C(c2ccccc2)OC1=O)=C\c1ccccc1`, the growth inhibition in test [1] was -40%; in test [2], -22.1%; in test [3] it was -33.5%; in test [4] it was 9.2%; in test [5], -35.4%; in test [6] it was -28.9%.

As for `Oc1c(Cl)cc(Cl)cc1C=Nc1ccc2c(ccc3c4ccccc4ccc23)c1`, the growth inhibition in test [1] was 7.95%; in test [2], 2.4%; in test [3] it was -2.4%; in test [4], -41.4%; in test [5], 6.55%; in test [6], 15.1%.

The record behind these values is PubChem BioAssay (NCI).
